Measurements reported in PubChem BioAssay (Tox21).
Where “and” joins values, the source holds several entries; their conditions need not be identical. Equal entries are not always repeated. Results filed as inconclusive are left out. Where a call stands in place of a potency, no number is given. Some compounds were tested as several samples or in several runs, with calls that do not always agree. Calls of active or inactive are those of the source. Unless noted, calls follow the shape of the dose curve; as a rule, active = well fitted curve in the direction sought with a large enough effect in the repeat runs; inconclusive = weak or mixed curves; inactive = no such curve, though single readings can be large; an effect the other way counts as inactive or inconclusive. Positions of bridges follow the written chain, without caps; N, C: chain ends. Non-standard residues stand in square brackets, D forms with d. Residues, ends and D or L forms follow the SMILES beside them. *: point of attachment. X1 = CC[C@@H](C)[C@@H](N)C1=N[C@H](C(=O)*)CS1; Dab(CH2SO3H) = N[C@@H](CCNCS(=O)(=O)O)C(=O)O; d(aIle) = CC[C@H](C)[C@@H](N)C(=O)O; X3 = CC[C@@H](C)CCCCC(=O)*; dOrn = NCCC[C@@H](N)C(=O)O; Dab = NCC[C@H](N)C(=O)O

Tests used:
[1] = qHTS assay to identify small molecule antagonists of the thyroid receptor (TR) signaling pathway - cell viability counter screen (AID 743064); also: nearly all actives have a fitted effect of over 50% in size; also: potency is read from the fitted curve at half-maximal effect
In short: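 Counter screen for cytotoxicity: compound plus T3 (1 nM final) on GH3.TRE-Luc cells, 23.5 h at 37 °C, then fluorescence viability readout with CellTiter-Fluor.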

[2] = qHTS assay to identify small molecule antagonists of the thyroid receptor (TR) signaling pathway (AID 743065); also: nearly all actives have a fitted effect of over 55% in size; also: potency is read from the fitted curve at half-maximal effect
In short: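 GH3.TRE-Luc rat pituitary cells (two TREs driving luciferase) were dosed with compound, then stimulated with 1 nM T3 (final) for 23.5 h at 37 C. ONE-Glo luminescence was the read-out, with CellTiter-Fluor fluorescence as the cytotoxicity counter-screen.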

[3] = system: thyroid hormone receptor (rat, GH3 cells); experiment: qHTS assay to identify small molecule agonists of the thyroid receptor (TR) signaling pathway (AID 743066; calls by dose curve)
[4] = target: Estrogen receptor (Homo sapiens) (UniProt P03372); experiment: qHTS assay to identify small molecule antagonists of the estrogen receptor alpha (ER-alpha) signaling pathway (AID 743069; active = well fitted curve in the direction sought with a large enough effect in the signal ratio in the repeat runs, not every such curve was filed as active; the % refers to the signal ratio)
In short: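 Beta-lactamase FRET fluorescence is read after 2 hr at room temperature with LiveBLAzer B/G substrate. Before that, ER-alpha-bla HEK293 cells sit 4 hr after plating, then receive compound plus 17beta-estradiol and incubate 18 hr at 37C.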

[5] = qHTS assay to identify small molecule antagonists of the estrogen receptor alpha (ER-alpha) signaling pathway - cell viability counter screen (AID 743074; calls by dose curve;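 also: HEK293 cells carrying ER-alpha-UAS-bla reporter stimulated with 17beta-estradiol; nearly all actives have a fitted effect of over 45% in size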)
[6] = target: Estrogen receptor (Homo sapiens) (UniProt P03372); experiment: qHTS assay to identify small molecule agonists of the estrogen receptor alpha (ER-alpha) signaling pathway (AID 743075; calls by dose curve;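 also: HEK293 GripTite cells with ER-alpha and UAS-driven beta-lactamase reporter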)
[7] = target: Estrogen receptor (Homo sapiens) (UniProt P03372); experiment: qHTS assay to identify small molecule agonists of the estrogen receptor alpha (ER-alpha) signaling pathway using the BG1 cell line (AID 743079); also: nearly all actives have a fitted effect of over 20% in size; also: potency is read from the fitted curve at half-maximal effect
[8] = qHTS assay to identify small molecule antagonists of the estrogen receptor alpha (ER-alpha) signaling pathway using the BG1 cell line (AID 743080; calls by dose curve;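 also: BG1 cells stimulated with 17beta-estradiol alongside compound; nearly all actives have a fitted effect of over 25% in size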; also: potency is read from the fitted curve at half-maximal effect)
In short: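 Luciferase inhibition measured with ONE-Glo after 30 min at RT in BG1Luc4E2 cells given test compounds and 17beta-estradiol for 21.5 h at 37 C; CellTiter-Fluor viability read in the same wells beforehand.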

[9] = qHTS assay to identify small molecule antagonists of the estrogen receptor alpha (ER-alpha) signaling pathway using the BG1 cell line - cell viability counter screen (AID 743081);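 also: compound given together with 17beta-estradiol as the ER stimulus; series mostly up to about 70 µM; nearly all actives have a fitted effect of over 45% in size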
Aromatase (Homo sapiens) = Aromatase (Homo sapiens) (UniProt P11511); experiment: qHTS assay to identify aromatase inhibitors (AID 743083); also: series mostly up to about 70 µM; nearly all actives have a fitted effect of over 55% in size
Sequence of Aromatase (Homo sapiens) (P11511 whole entry, looked up): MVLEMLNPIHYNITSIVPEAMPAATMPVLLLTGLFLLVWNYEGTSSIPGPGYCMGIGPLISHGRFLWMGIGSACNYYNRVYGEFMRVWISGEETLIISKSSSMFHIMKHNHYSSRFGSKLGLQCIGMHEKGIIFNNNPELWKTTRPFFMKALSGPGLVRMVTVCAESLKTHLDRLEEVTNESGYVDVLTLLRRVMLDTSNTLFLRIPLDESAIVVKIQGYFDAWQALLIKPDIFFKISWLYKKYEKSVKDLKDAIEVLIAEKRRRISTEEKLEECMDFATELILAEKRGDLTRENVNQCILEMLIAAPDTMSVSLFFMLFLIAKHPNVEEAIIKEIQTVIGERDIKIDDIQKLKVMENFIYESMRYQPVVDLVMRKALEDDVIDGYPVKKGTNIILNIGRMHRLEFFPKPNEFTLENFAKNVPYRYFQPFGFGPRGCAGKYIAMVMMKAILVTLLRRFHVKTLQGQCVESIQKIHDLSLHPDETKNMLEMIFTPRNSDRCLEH

Sequence of Estrogen receptor (Homo sapiens) (P03372 whole entry, looked up): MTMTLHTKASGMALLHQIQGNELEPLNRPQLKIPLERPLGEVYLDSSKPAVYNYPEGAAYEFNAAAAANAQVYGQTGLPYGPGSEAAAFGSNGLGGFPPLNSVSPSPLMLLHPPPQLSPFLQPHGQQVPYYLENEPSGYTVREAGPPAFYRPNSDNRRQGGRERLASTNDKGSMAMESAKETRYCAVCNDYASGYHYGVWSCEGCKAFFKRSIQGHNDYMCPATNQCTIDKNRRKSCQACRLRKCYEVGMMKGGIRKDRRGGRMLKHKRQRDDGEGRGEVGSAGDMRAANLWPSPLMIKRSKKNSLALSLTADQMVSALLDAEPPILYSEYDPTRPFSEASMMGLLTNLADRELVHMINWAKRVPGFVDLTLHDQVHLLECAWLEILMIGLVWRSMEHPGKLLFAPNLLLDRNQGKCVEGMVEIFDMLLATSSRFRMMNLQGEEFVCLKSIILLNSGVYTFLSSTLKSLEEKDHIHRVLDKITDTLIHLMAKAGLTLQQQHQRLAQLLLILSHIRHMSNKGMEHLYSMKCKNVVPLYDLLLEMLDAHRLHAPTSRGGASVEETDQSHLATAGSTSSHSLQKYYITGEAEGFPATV

SMILES | Potency [1] | Potency [2] | Potency [3] | Potency [4] | Potency [5] | Potency [6] | Potency [7] | Potency [8] | Potency [9] | Potency (Aromatase (Homo sapiens))
NCCCC[C@H](NC(=O)[C@@H]1CCCN1C(=O)[C@@H]1CSSC[C@H](N)C(=O)N[C@@H](Cc2ccc(O)cc2)C(=O)N[C@@H](Cc2ccccc2)C(=O)N[C@@H](CCC(N)=O)C(=O)N[C@@H](CC(N)=O)C(=O)N1)C(=O)NCC(N)=O | inactive | inactive | inactive | inactive | inactive | inactive | inactive | inactive | inactive | inactive
CC[C@H]1OC(=O)C[C@@H](O)[C@H](C)[C@@H](O[C@@H]2O[C@H](C)[C@@H](O)[C@H](N(C)C)[C@H]2O)[C@@H](CCN2C[C@H](C)C[C@H](C)C2)C[C@@H](C)C(=O)/C=C/C(C)=C/[C@@H]1CO[C@@H]1O[C@H](C)[C@@H](O)[C@@H](OC)[C@H]1OC | inactive | inactive | inactive | inactive | inactive | inactive | inactive | inactive | inactive | inactive
CC1(C)CCC(NC(=O)[C@@H](N)CCC(=O)O)CC1 | inactive | inactive | inactive | inactive | inactive | inactive | inactive | inactive | inactive | inactive
C=CC1=C(C(=O)O)N2C(=O)[C@@H](NC(=O)/C(=N\O)c3csc(N)n3)[C@H]2SC1 (stereo in doubt) | inactive | inactive | inactive | inactive | inactive | inactive | inactive | inactive | inactive | inactive
Cc1cc(=O)c(C(=O)N[C@@H](C(=O)N[C@@H]2C(=O)N3C(C(=O)O)=C(CSc4nnnn4C)CS[C@H]23)c2ccc(O)cc2)c[nH]1 | inactive | inactive | inactive | inactive | inactive | inactive | 23.7 µM (active) | inactive | inactive | inactive
CC12CCC(C1)C(C)(C)C2=O (centres undefined) | inactive | inactive | inactive | inactive | inactive | inactive | inactive | inactive | inactive | inactive
CSCCC(N)C(=O)O (centres undefined) | inactive | inactive | inactive | inactive | inactive | inactive | inactive | inactive | inactive | inactive
CCC(=O)OC(OP(=O)(CCCCc1ccccc1)CC(=O)N1C[C@H](C2CCCCC2)C[C@H]1C(=O)O)C(C)C (some centres undefined) | inactive | inactive | inactive | inactive | inactive | inactive | inactive | inactive | inactive | inactive
CO/N=C(\C(=O)N[C@@H]1C(=O)N2C(C(=O)O)=C(CSc3nc(C)c(CC(=O)O)s3)CS[C@H]12)c1csc(N)n1 | inactive | inactive | inactive | inactive | inactive | inactive | inactive | inactive | inactive | inactive
CCC[C@@H]1C[C@@H](C(=O)N[C@@H]([C@H]2O[C@H](SC)[C@H](OP(=O)(O)O)[C@@H](O)[C@H]2O)[C@H](C)Cl)N(C)C1 | inactive | inactive | inactive | inactive | inactive | inactive | inactive | inactive | inactive | inactive
C[C@H](Cc1ccc(O)c(O)c1)[C@@H](C)Cc1ccc(O)c(O)c1 | 9.44 µM (active) | 8.41 µM (active) | inactive | inactive | inactive | inactive | inactive | inactive | inactive | inactive
C[N+]1(CCCCC[N+]2(C)CCCC2)CCCC1 | inactive | inactive | inactive | inactive | inactive | inactive | inactive | inactive | inactive | inactive
CC[C@@H](C)[C@@H](N)C1=N[C@H](C(=O)N[C@@H](CC(C)C)C(=O)N[C@@H](CCC(=O)O)C(=O)N[C@@H](C(=O)N[C@@H]2CCCCNC(=O)[C@@H](CC(N)=O)NC(=O)[C@@H](CC(=O)O)NC(=O)[C@@H](Cc3cnc[nH]3)NC(=O)[C@@H](Cc3ccccc3)NC(=O)[C@@H]([C@H](C)CC)NC(=O)[C@@H](CCCN)NC2=O)[C@@H](C)CC)CS1 (X1-LE[d(aIle)][dK][dOrn][dI][dF][dH][dD][dN]; lactam 4-C) | inactive | inactive | inactive | inactive | inactive | inactive | 4.03 µM (active) and inactive | inactive | inactive | inactive
CC[C@H]1OC(=O)C[C@@H](O)[C@H](C)[C@@H](O[C@@H]2O[C@H](C)[C@@H](O[C@H]3C[C@@](C)(O)[C@@H](O)[C@H](C)O3)[C@H](N(C)C)[C@H]2O)[C@@H](CC=O)C[C@@H](C)C(=O)/C=C/C(C)=C/[C@@H]1CO[C@@H]1O[C@H](C)[C@@H](O)[C@@H](OC)[C@H]1OC | inactive | inactive | inactive | inactive | inactive | inactive | inactive | 16.8 µM (active) and inactive | inactive | inactive
C/C(=C\C(=O)OCCCCCCCCC(=O)O)C[C@@H]1OC[C@H](C[C@@H]2O[C@H]2[C@@H](C)[C@H](C)O)[C@@H](O)[C@H]1O | inactive | inactive | inactive | inactive | inactive | inactive | inactive | inactive | inactive | inactive
N=C(N)n1cccn1 | inactive | inactive | inactive | inactive | inactive | inactive | inactive | inactive | inactive | inactive
O=P(O)(O)C(O)(Cn1ccnc1)P(=O)(O)O | inactive | inactive | inactive | inactive | inactive | inactive | inactive | inactive | inactive | inactive
CC(=O)OCC(=O)[C@@]1(O)CC[C@H]2[C@@H]3CCC4=CC(=O)CC[C@]4(C)C3=CC[C@@]21C | inactive | inactive | inactive | inactive | inactive | inactive | 29.8 µM (active) | inactive | inactive | inactive

SMILES | Potency [1] | Potency [2] | Potency [3] | Potency [4] | Potency [5] | Potency [6] | Potency [7] | Potency [8] | Potency [9] | Potency (Aromatase (Homo sapiens))
NC[C@H]1O[C@H](O[C@H]2[C@H](O)[C@@H](O[C@H]3O[C@H](CO)[C@@H](O)[C@H](N)[C@H]3O)[C@H](N)C[C@@H]2N)[C@H](N)C[C@@H]1O | inactive | inactive | inactive | inactive | inactive | inactive | inactive | inactive | inactive | inactive
CC(=NCc1ccccc1)c1ccccc1O | inactive | inactive | inactive | inactive | inactive | inactive | inactive | inactive | inactive | inactive
CC[C@H]1OC(=O)[C@H](C)C(=O)[C@H](C)[C@@H](O[C@@H]2O[C@H](C)C[C@H](N(C)C)[C@H]2O)[C@](C)(OC)C[C@@H](C)C(=O)[C@H](C)[C@H]2N(CCCCn3cnc(-c4cccnc4)c3)C(=O)O[C@]12C | inactive | inactive | inactive | inactive | inactive | inactive | inactive | inactive | inactive | inactive
CC12CCC(C[N+](C)(CCC[N+](C)(C)C)C1)C2(C)C (centres undefined) | inactive | inactive | inactive | inactive | inactive | inactive | inactive | inactive | inactive | inactive
C1CCc2nnnn2CC1 | inactive | inactive | inactive | inactive | inactive | inactive | inactive | inactive | inactive | –
O=P(O)(O)CP(=O)(O)O | inactive | inactive | inactive | inactive | inactive | inactive | inactive | inactive | inactive | inactive
C[N+](C)(C)CCOP(=O)(O)OP(=O)([O-])OC[C@H]1O[C@@H](n2ccc(N)nc2=O)[C@H](O)[C@@H]1O | inactive | inactive | inactive | inactive | inactive | inactive | inactive | inactive | inactive | inactive
CC(C)=CCC/C(C)=C/CC/C(C)=C/CC/C(C)=C/CC1=C(C)C(=O)c2ccccc2C1=O | inactive | inactive | inactive | inactive | inactive | inactive | inactive | inactive and 9.44 µM (active) | inactive | inactive
C=C(Nc1ccc(OCC)cc1)Nc1ccc(OCC)cc1 | inactive | inactive | inactive | inactive | inactive | inactive | inactive | inactive | inactive | inactive
CC(C)CCC[C@@H](C)[C@H]1CC[C@H]2[C@@H]3CC=C4C[C@@H](O)CC[C@]4(C)[C@H]3CC[C@]12C | inactive | inactive | inactive | inactive | inactive | inactive | inactive | inactive | inactive | inactive
O=C1c2ccccc2CN2C(=O)c3ccccc3CN12 | inactive | inactive | inactive | inactive | inactive | inactive | inactive | inactive | inactive | inactive
CC[C@@H](C)CCCCC(=O)N[C@@H](CCNCS(=O)(=O)O)C(=O)N[C@H](C(=O)N[C@@H](CCNCS(=O)(=O)O)C(=O)N[C@H]1CCNC(=O)[C@H]([C@@H](C)O)NC(=O)[C@H](CCNCS(=O)(=O)O)NC(=O)[C@H](CCNCS(=O)(=O)O)NC(=O)[C@H](CC(C)C)NC(=O)[C@@H](CC(C)C)NC(=O)[C@H](CCNCS(=O)(=O)O)NC1=O)[C@@H](C)O (X3-[Dab(CH2SO3H)]T[Dab(CH2SO3H)][Dab][Dab(CH2SO3H)][dL]L[Dab(CH2SO3H)][Dab(CH2SO3H)]T; lactam 4-C) | inactive | inactive | inactive | inactive | inactive | inactive | inactive | inactive | inactive | inactive
CC(=O)NC[C@H]1CN(c2ccc(N3CCOCC3)c(F)c2)C(=O)O1 | inactive | inactive | inactive | inactive | inactive | inactive | 13.3 µM (active) | inactive | inactive | inactive
NCCO/C=C/[C@H](N)C(=O)O | inactive | inactive | inactive | inactive | inactive | inactive | 26.6 µM (active) | inactive | inactive | inactive
Nc1c(CC(=O)O)cccc1C(=O)c1ccccc1 | inactive | inactive | inactive | inactive | inactive | inactive | inactive and 10.6 µM (active) | inactive | inactive | inactive
O=C1c2c(O)cccc2[C@H]([C@@H]2O[C@H](CO)[C@@H](O)[C@H](O)[C@H]2O)c2cc(CO)cc(O)c21 | inactive | inactive | inactive | inactive | inactive | inactive | 13.3 µM (active) and inactive | inactive | inactive | inactive
C=CC[N+]1([C@H]2C[C@H]3[C@@H]4CC[C@H]5C[C@H](O)[C@@H](N6CCOCC6)C[C@]5(C)[C@H]4CC[C@]3(C)[C@H]2OC(C)=O)CCCC1 | inactive | inactive | inactive | inactive | inactive | inactive | 26.6 µM (active) | inactive | inactive | inactive
